# Biological target: Torsin-1A-interacting protein 1 (Homo sapiens) (UniProt Q5JTV8)
# Experiment: compound microarray binding of lysate hLAP1 – cell lysate, small-molecule microarray, COS7 lysate, 635/667 nm fluorescence, primary screen (AID 1116)
# Details: 635 nm fluorescence, higher = more signal
# Sequence of Torsin-1A-interacting protein 1 (Homo sapiens) (Q5JTV8 whole entry, looked up): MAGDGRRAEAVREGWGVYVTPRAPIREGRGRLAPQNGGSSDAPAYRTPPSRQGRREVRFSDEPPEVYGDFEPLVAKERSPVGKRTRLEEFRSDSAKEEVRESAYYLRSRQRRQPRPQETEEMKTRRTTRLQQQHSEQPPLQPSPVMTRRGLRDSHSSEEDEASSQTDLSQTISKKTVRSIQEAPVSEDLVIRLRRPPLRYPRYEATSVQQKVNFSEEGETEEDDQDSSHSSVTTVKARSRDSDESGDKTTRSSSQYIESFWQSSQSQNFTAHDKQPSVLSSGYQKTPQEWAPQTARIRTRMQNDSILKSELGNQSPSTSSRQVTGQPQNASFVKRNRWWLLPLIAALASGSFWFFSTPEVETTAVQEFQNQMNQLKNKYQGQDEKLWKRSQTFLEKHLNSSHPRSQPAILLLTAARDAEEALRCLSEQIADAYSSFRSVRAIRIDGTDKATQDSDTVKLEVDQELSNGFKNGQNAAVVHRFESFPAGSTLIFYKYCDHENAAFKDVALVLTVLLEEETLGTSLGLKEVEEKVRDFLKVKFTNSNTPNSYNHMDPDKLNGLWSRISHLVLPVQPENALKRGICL
row,SMILES,composite z-score
1,COCCOC(=O)N1C(=O)[C@@]2(c3cc(C#CCC(C(=O)OC)C(=O)OC)ccc31)[C@H](C(=O)N1CCCCCCC1)[C@H]1C(=O)O[C@H](c3ccccc3)[C@H](c3ccccc3)N1[C@@H]2c1ccc(OCCO)cc1,4.31
2,C=C(CCCC)/C(=C/C[C@H](OC(C)=O)c1ccc(CO)o1)c1cnc2ccccc2c1,-0.092
3,[N-]=[N+]=NCc1ccccc1[C@@H]1OC(c2ccc(OCCCO)cc2)=N[C@]1(Cc1ccccc1)C(=O)N1CCCCC1,1.27
4,C=CCNC(=O)[C@@H]1[C@H]2C(=O)O[C@H](c3ccccc3)[C@H](c3ccccc3)N2[C@H](c2ccc(OCCO)cc2)[C@@]12C(=O)Nc1ccccc12,1.55
5,O=C1OCCC=C[C@H]2OC34C=CCN(Cc5ccccc5)C(=O)[C@H]3N(CCCCCO)C(=O)[C@@H]4C12 (stereo partly drawn),1.95
6,COc1ccccc1CN1C(=O)c2ccccc2[C@@H](C(=O)NCCN2CCOCC2)[C@@H]1c1ccc(CO)cc1,1.01
7,CN1CCC(CCCO)=CC1c1ccc(CN2CCCC2)cc1 (stereo not drawn),1.49
8,COCCOC(=O)N1C(=O)[C@@]2(c3cc(C#CCCO)ccc31)[C@H](c1ccc(O)cc1)N1[C@H](c3ccccc3)[C@H](c3ccccc3)OC(=O)[C@H]1[C@@H]2C(N)=O,0.393
9,C[C@]1(C(=O)NCc2ccccc2)c2ccccc2C(=O)N(Cc2ccc(OC(F)(F)F)cc2)[C@H]1c1ccc(CO)cc1,0.696
10,COc1ccc([Si](C)(C)[C@@H]2[C@@H](CCn3cc([C@H](O)c4ccccc4)nn3)O[C@]3(C(=O)N(Cc4ccc(N5C(=O)c6cccc7cccc5c67)cc4)c4ccccc43)[C@H]2C)cc1,-0.0215
11,[N-]=[N+]=NCc1ccccc1C[C@@]1(C(=O)NCC(O)CO)N=C(c2ccc(OCCCO)cc2)O[C@@H]1c1ccccc1CN=[N+]=[N-] (stereo partly drawn),2.01
12,C=CC[C@@H](OC(=O)Nc1ccc(OC)cc1)c1ccc(O)c2ccccc12,0.3
13,CCOC(=O)C[C@H]1[C@H](OC(=O)c2ccccc2-c2ccccc2)[C@@H](NC(=O)c2ccc3ccccc3c2)c2cc(OCCCO)ccc2N1C(=O)c1ccc2ccccc2n1,0.4
14,N#Cc1ccc(NN2C(C(O)c3ccc([N+](=O)[O-])cc3)C=CC3C(=O)N(c4ccccc4)C(=O)C32)cc1 (stereo not drawn),0.818
15,[N-]=[N+]=NCc1ccccc1[C@@H]1OC(c2ccc(OCCCO)cc2)=N[C@]1(Cc1ccccc1N=[N+]=[N-])C(=O)NCc1ccccc1,1.4
16,CCOC(=O)C[C@H]1[C@H](OC(=O)c2ccc(-c3ccccc3)cc2)[C@@H](NC(=O)c2ccc3ccccc3c2)c2cc(OCCCO)ccc2N1C(=O)Cc1ccc(OC)cc1,0.15
17,CC(C)NC(=O)[C@@H]1c2ccccc2C(=O)N(Cc2ccccc2Cl)[C@H]1c1ccc(CO)cc1,1.25
18,CCCCC(CC)C(O)C1C=CC2C(=O)N(c3ccccc3)C(=O)C2N1Nc1ccccc1 (stereo not drawn),0.886
19,CC(C)C[C@@H]1NC(=O)[C@H]2C[C@@H](C(=O)NCCCCCNC(=O)CS)[C@@H](c3cccc(OCCO)c3)N2C1=O,0.698
20,CCC[C@@H]1C=C(C(=O)O)[C@H](c2ccc(C)cc2)N1S(=O)(=O)c1ccc(C)cc1,0.959
21,[N-]=[N+]=NCc1ccccc1[C@H]1OC(c2ccc(OCCCO)cc2)=N[C@@]1(CCS(=O)(=O)c1ccccc1)C(=O)N1CCOCC1,3.34
22,C=CC(COC(C)=O)NS(=O)(=O)c1ccc(Br)cc1 (stereo not drawn),0.366
23,COCCOC(=O)N1C(=O)[C@@]2(c3cc(C#CCC(C(=O)OC)C(=O)OC)ccc31)[C@H](C(=O)N1CCN(c3ncccn3)CC1)[C@H]1C(=O)O[C@H](c3ccccc3)[C@H](c3ccccc3)N1[C@@H]2c1ccc(OCCO)cc1,0.383
24,Cc1cc(C)c(C(O)C2C=CC3C(=O)N(c4ccccc4)C(=O)C3N2Nc2ccc(C#N)cc2)c(C)c1 (stereo not drawn),0.922
25,Cc1ccc(S[C@]2(C(=O)NC3CC3)CC(=O)N(C3CCCCC3)[C@@H]2c2ccc(CO)cc2I)cc1,-0.0758
26,CC(C)CNC(=O)[C@@]1(c2ccc([N+](=O)[O-])cc2)CC(=O)N(CC23CC4CC(CC(C4)C2)C3)[C@@H]1c1ccc(CO)cc1I,0.798
27,CC(C)c1ccc(NN2C(C(O)c3c(F)cccc3Cl)C=CC3C(=O)N(c4ccccc4)C(=O)C32)cc1 (stereo not drawn),0.47
28,COCCOC(=O)N1C(=O)[C@@]2(c3cc(C#CCNC(N)=O)ccc31)[C@H](c1ccc(O)cc1)N1[C@H](c3ccccc3)[C@H](c3ccccc3)OC(=O)[C@H]1[C@@H]2C(=O)Nc1nc2ccccc2s1,0.0164

# Reference: PubChem BioAssay
